Exocytosis inh: blocks lytic granule exocytosis; TALL-104 LAMP-1 surface exposure, flow cytometry; cells stimulated with thapsigargin and PMA; 360,000 compounds, 0.66% hits; inhibition, % at 10 µM; AID 651702;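 active = inhibition above about 55%, limit read from the data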
SKKanGAS inh: SKKanGAS growth inhibition. S. pyogenes SKKanGAS, kanamycin growth, BacTiter-Glo, 6 h. inhibition, % at 7.5 µM. 300,000 compounds, 1.3% hits;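 active = mean replicate score, as percent of positive control median, at least 50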;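 also: strain carries kanamycin resistance gene driven by streptokinase promoter and grows in 40 µg/ml kanamycin; loss of luminescence reflects streptokinase promoter inhibition or plain growth inhibition; 0% = median of DMSO wells and 100% = positive control at its reference dose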
PP5 inh: blocks human protein phosphatase 5 activity; P53041; purified PP5c, OMFP substrate fluorescence; inhibition, % at 6.7 µM; 320,000 compounds, 0.18% hits; AID 1987;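 active = inhibition above the campaign's mean inhibition across all tested compounds plus 3 SD, cut at about 9.5% in these data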;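 also: 0% = DMSO only and 100% = 100 µM cantharidin control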
Target sequence (P53041 whole entry, looked up): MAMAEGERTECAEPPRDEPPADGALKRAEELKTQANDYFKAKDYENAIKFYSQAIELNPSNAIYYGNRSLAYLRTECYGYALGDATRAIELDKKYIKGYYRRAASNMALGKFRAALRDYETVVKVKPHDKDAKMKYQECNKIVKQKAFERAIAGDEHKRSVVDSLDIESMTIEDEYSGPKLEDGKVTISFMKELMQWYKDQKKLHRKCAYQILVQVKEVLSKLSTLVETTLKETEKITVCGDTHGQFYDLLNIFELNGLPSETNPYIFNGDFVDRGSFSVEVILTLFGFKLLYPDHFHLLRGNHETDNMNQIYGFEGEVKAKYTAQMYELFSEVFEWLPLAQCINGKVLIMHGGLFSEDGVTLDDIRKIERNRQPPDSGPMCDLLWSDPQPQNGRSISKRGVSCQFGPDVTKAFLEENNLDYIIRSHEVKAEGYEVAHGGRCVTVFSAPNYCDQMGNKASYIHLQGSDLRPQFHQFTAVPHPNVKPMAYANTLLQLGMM
IDE cell activ: boosts human insulin-degrading enzyme activity in HEK cells. 340,000 compounds, 0.073% hits. FAbeta-B cleavage, fluorescence polarization; 0% vehicle, 100% cell-free pure enzyme wells. activation, % at 5.96 µM;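 active = activation above the mean of all tested compounds plus 3 SD, set per screening campaign, cut at about 17% in these data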
IDE cell inh: inhibits human insulin-degrading enzyme in HEK cells; FAbetaB cleavage, fluorescence polarization; inhibition, % at 5.59 µM; 320,000 compounds, 0.41% hits; AID 434962;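 active = percent inhibition above the average of all tested compounds plus 3 SD, set per screening campaign, cut at about 16% in these data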;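 also: IDE supplied by intact live HEK cells; FP after avidin binding of uncleaved biotin substrate so inhibition keeps polarization high; 0% = DMSO wells and 100% = 60 µM reference IDE inhibitor Ii1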
PP1 counter: PP1-alpha (human) inhibition in PP5 counter-screen | 320,000 compounds, 0.9% hits | inhibition, % at 6.7 µM | purified PP1alpha, OMFP fluorescence;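 active = inhibition above the mean inhibition of all tested compounds plus 3 SD, computed separately for each screening campaign, cut at about 15% in these data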
PP1 confirm: human PP1 phosphatase inhibition, confirmation; shares compounds with PP1 counter; purified PP1alpha, OMFP substrate fluorescence; inhibition, % at 6.7 µM; 1,900 compounds, 52% hits; AID 2358;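 active = mean PP1 inhibition above a set limit taken from the earlier primary screen, cut at about 15% in these data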
PP5 inh counter: counter-screen for PP1 inhibitors: human PP5 phosphatase inhibition. inhibition, % at 6.7 µM. AID 2360. 1,900 compounds, 4% hits. shares compounds with PP1 counter. purified PP5c, OMFP fluorescence;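 active = mean PP5 inhibition over triplicate wells above about 9.5% taken from the earlier PP1 screen, limit read from the data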
Numbers without * were called inactive; nt = no result given; ! = repeats disagree. Compounds with a hit are over-represented: about 2.8% of the library has one in this group of screens.

SMILES | Exocytosis inh | SKKanGAS inh | PP5 inh | IDE cell activ | IDE cell inh | PP1 counter | PP1 confirm | PP5 inh counter
CC(=O)Nc1ccc(-c2ccc(NC(C)=O)cc2)cc1 | -9 | 12 | 2 | 5 | 0 | -1 | nt | nt
C(#CC1CCCC1)c1ccc2c(c1)COc1c3ccccc3nn1-2 | -5 | 2 | -4 | 5 | 6 | -4 | nt | nt
CC(=O)c1ccc(N2CCN(S(=O)(=O)c3cc(-c4cc(C)no4)ccc3C(C)C)CC2)cc1 | -3 | 3 | 4 | -1 | 4 | 15 | nt | nt
O=C(Nc1ccncc1)Nc1cccc(C(F)(F)F)c1 | 0 | -10 | 1 | 2 | 2 | 1 | nt | nt
O=C(Nc1nnc(-c2ccc3c(c2)CCCC3)o1)C1COc2ccccc2O1 (stereo not given) | -1 | 99* | 1 | -1 | 5 | 38* | 37* | 1
O=C(/C=C/c1ccc(OCCCF)cc1)NCc1cccc(Cl)c1 | -14 | 0 | 2 | 0 | -3 | 3 | nt | nt
CCOc1ccc(/C=N/Nc2ccc(Cl)nn2)c(O)c1 | -10 | 8 | 2 | 9 | -2 | 4 | nt | nt
Cc1cccc(NC(=O)CNC(=O)c2sc3ccccc3c2Cl)n1 | -2 | -11 | -2 | 4 | 2 | 22* | 3 | -4
CCOC(=O)c1sc(N2C(=O)C(O)=C(C(=O)c3ccc(C)o3)C2c2ccc(OC)c(OC)c2)nc1C (stereo not given) | -1 | 32 | 2 | 4 | 1 | 37* | 35* | 5
CCCCN1CCS(=O)(=O)N(Cc2ccccc2Br)CC(C(=O)OC)C1 (stereo not given) | 0 | nt | nt | 0 | nt | nt | nt | nt
COc1cccc(N(C(=O)CS(=O)CC(=O)Nc2ccc(F)cc2)C(C(=O)NC2CCCCC2)c2cccs2)c1 (stereo not given) | 2 | -3 | 1 | 5 | 1 | 20* | 28* | 0
COc1cc([N+](=O)[O-])cc(/C=N/NC(=O)C(C)Nc2cccc(C)c2)c1O (stereo not given) | 4 | 59* | 6 | 5 | 3 | 22* | 9 | -6
COc1cc([N+](=O)[O-])cc(/C=N/NC(=O)C(C)Nc2ccccc2C)c1O (stereo not given) | -1 | 8 | 3 | -1 | 1 | 22* | 15 | -6
CC1(C(=O)NS(=O)(=O)c2cccs2)CCN1C(=O)CC1CCCCC1 (stereo not given) | -1 | nt | nt | nt | nt | nt | nt | nt
CCOC(=O)C1(CCOc2ccccc2)CCN(Cc2ccc(COC)o2)CC1 | -1 | 3 | 2 | 3 | -5 | -3 | nt | nt
CCn1cc(C(=O)N[C@@H](CCSC)C(=O)NCCCOC)c(=O)c2cc3c(cc21)OCO3 | 2 | 4 | 1 | -1 | 5 | 2 | nt | nt
COc1ccc2cc3c(N)nn(C(=O)Cc4c[nH]c5ccccc45)c3nc2c1 | 10 | 27 | 5 | 2 | 2 | 19* | 17* | 4
CN1CCN(C(c2ccc(Br)cc2)c2cc(Cl)c3cccnc3c2O)CC1 (stereo not given) | 54 | 69* | 5 | -6 | 3 | 24* | 3 | -1
C=CCSc1nc(-c2ccccc2)c(C#N)c(=O)[nH]1 | 0 | nt | 0 | 2 | -3 | 0 | nt | nt
CC(C)(C)NC(=O)N1CCN(c2nc(-c3ccccc3)ns2)CC1 | 5 | -2 | 1 | -9 | 8 | 53* | 0 | -2
Cc1ccc(-c2nc(CS(=O)CC(=O)NCCN3CCCC3)c(C)o2)cc1 (stereo not given) | 8 | 0 | 2 | 4 | 2 | 1 | nt | nt
Cc1cc(C(=O)NCc2ccco2)c2ccccc2n1 | 0 | 7 | -5 | 0 | -3 | 11 | nt | nt
COC(=O)C(C(=O)OC)[C@@H]1C=C[C@H](C[N+](=O)[O-])N(C(C)=O)C1 | 7 | nt | nt | -2 | nt | nt | nt | nt
CCNc1nc(NCC)nc(C(=O)NN)n1 | 0 | -5 | 1 | -3 | 5 | 24* | 4 | 0
COc1ccc(CCNC(=O)COc2ccc(S(=O)(=O)NCC(C)C)cc2Cl)cc1OC | 0 | 1 | 2 | 6 | -4 | 18* | -1 | 0
SMILES | Exocytosis inh | SKKanGAS inh | PP5 inh | IDE cell activ | IDE cell inh | PP1 counter | PP1 confirm | PP5 inh counter
CN=C1S/C(=C\c2ccc(N3CCCC3)c(F)c2)C(=O)N1C | -1 | 36 | 0 | 2 | -2 | 0 | nt | nt
CNc1ccc(/C=C(\CCC(=O)O)c2nc3ccccc3s2)cc1[N+](=O)[O-] | 0 | 26 | 1 | 4 | 13 | 32* | 24* | -5
COc1ccc(-n2nc3c(c2NC(=O)CCCl)CSC3)cc1 | 16 | -5 | nt | 0 | nt | nt | nt | nt
N/C(=N\N=Cc1ccc2c(c1)OCO2)NN=Cc1ccc2c(c1)OCO2 | 34 | nt | nt | 4 | nt | nt | nt | nt
COc1ccc(-c2nnc(NC(=O)c3ccc(S(=O)(=O)N4CCCc5ccccc54)cc3)o2)cc1 | -1 | 94* | 0 | 5 | 1 | 29* | 40* | 4
COc1cc(NC(=O)COc2ccccc2[N+](=O)[O-])ccc1NC(=O)c1ccco1 | 0 | 4 | -2 | 3 | -3 | 20* | 19* | -3
O=C(Nc1nc(-c2nc3ccccc3s2)cs1)c1ccco1 | 16 | -3 | 3 | -1 | 0 | 23* | 26* | -3
Cc1cc(C(=O)N/N=C/c2c(C)[nH]n(-c3ccccc3)c2=O)n[nH]1 | -19 | 13 | 3 | 4 | 3 | 4 | nt | nt
COc1ccccc1NS(=O)(=O)c1cccc(-n2c(O)c(C=Nc3ccccc3C(=O)O)c3ccccc3c2=O)c1 | 2 | 7 | 4 | -1 | 0 | 23* | 12 | 1
CCOC(=O)N1CCN(CC(O)COc2ccc(OC)cc2C(C)(C)C)CC1 (stereo not given) | 4 | -3 | -2 | 5 | 11 | -1 | nt | nt
Cc1cccc(NC(=O)CN2C(=O)N/C(=C\c3ccc(N4CCOCC4)cc3)C2=O)c1 | 1 | 0 | 0 | 1 | 6 | 20* | 25* | -4
COc1cccc(CN2CCNC(=O)C2CC(=O)NCCOc2cccnc2)c1 (stereo not given) | 5 | 6 | 1 | -1 | 1 | 4 | nt | nt
Cc1cc(C)c(NC(=O)c2cn3c4c(c(N5CCN(C)CC5)c(F)cc4c2=O)OCC3C)c(C)c1 (stereo not given) | 3 | 5 | 2 | 2 | 2 | 7 | nt | nt
Cc1ccccc1-n1c(SCC(=O)N/N=C/c2c(C)nn(-c3ccccc3)c2C)nc2ccccc2c1=O | 2 | 32 | 3 | 3 | 7 | 18* | 9 | 3
CNc1cc(C)nc(-n2nc(C)cc2C)n1 | 0 | 18 | 0 | 2 | 1 | 5 | nt | nt
